From PubChem BioAssay
Active and inactive are the calls of the source.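 Rule for the calls, unless noted: active = inhibition of the reporter signal at or above 50%; inactive = inhibition below 50%.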

Assays:
[1] = inhibitors of TNFa-induced NFkB p65 translocation, primary screen, imaging, HUVEC, MLSMR starter and 10KST1 sets (AID 438;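 active = inhibition above 20% together with a positive visual image hit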;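 note: compound added about 3h40 before a 20 min TNFalpha stimulation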;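 for inhibition: signal is the nuclear over cytoplasmic p65 intensity ratio per well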); settings: HUVEC TNFa-induced p65 nuclear translocation; cell count: measured here: nuclei count (cytotoxicity indicator), at 2.08 µM; inhibition: at 2 µM, stronger effect = higher value, 0% TNFa-plus-vehicle, 100% no-TNFa wells
[2] = inhibitors of mutant huntingtin aggregation, primary screen, imaging, exon1htt(103Q)mCFP cells, high-content imaging (AID 483;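 active = visual image review flags a hit and inhibition of aggregation exceeds 20%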;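 note: compound exposure lasted 3 days before fixation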;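 for nuclei count: percent of the per-plate median nuclei count of sample wells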); settings: exon1htt(103Q)mCFP cell line, aggregate imaging, at 2 µM; inhibition of aggregation: stronger effect = higher value; nuclei count: measured here: cell count, toxicity
[3] = inhibitors of E-selectin induction by TNFa, primary screen, imaging, HUVEC, immunofluorescence, MLSMR starter and 10KST1 sets (AID 487;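 active = visually confirmed hit in the image check and inhibition above 20%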;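 for inhibition: signal is fraction of cell area covered by stained E-selectin grains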;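 for nuclei count: 100% = median nuclei count of all wells on the same plate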); settings: HUVEC TNFalpha-induced E-selectin immunofluorescence imaging, at 2 µM; inhibition: stronger effect = higher value; nuclei count: measured here: cell number, toxicity
[4] = molecular target: Voltage-gated potassium channel subunit beta-2 (Rattus norvegicus) (UniProt P62483); test: KvBeta enzyme negative modulators, primary screen, biochemical, NADPH fluorescence (AID 622;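 active = fluorescence slope higher than the sample average by over 3 SD, cut at about -0.22 in these data, passing the limit was not always enough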;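 note: slope of raw intensity against log time taken from 70 to 1610 s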); settings: recombinant KvBeta, 4-cyanobenzaldehyde reduction, at 10 µM, stronger effect = higher value
[5] = molecular target: Voltage-gated potassium channel subunit beta-2 (Rattus norvegicus) (UniProt P62483); test: KvBeta positive modulators, primary screen, biochemical, NADPH fluorescence (AID 623;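 active = NADPH fluorescence slope more negative than the mean of all samples by about 3 SD, 99.7% confidence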;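 note: fluorescence intensity change per second fitted from 20 to 320 s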); settings: Recombinant KvBeta, NADPH fluorescence decrease slope, 10 min; at 10 µM; stronger effect = lower value
[6] = molecular target: Alpha-2C adrenergic receptor (Homo sapiens) (UniProt P18825); test: modulators of alpha2C/GIRK thallium flux, primary screen, cell-based, HEK293 alpha2C/GIRK1/2 (AID 624;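 active = fluorescence slope after compound addition differing from the mean of all screened samples at 99.7% confidence, in either direction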;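 note: slope of fluorescence ratio to pre-addition baseline per second over 15 to 24 s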); settings: thallium flux BTC fluorescence, at 10 µM, actives lie on both sides
[7] = inhibitors of Sendai virus-induced IRF3 signaling, primary screen, TLR/RLR signaling modifier project, cell-based, Sendai virus stimulus, luciferase, 10K MLSCN set (AID 602276;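 active = inhibition at or above 50% at 10 µM; inactive = inhibition below 50%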;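 note: firefly luciferase from ISG56 promoter only with Renilla not read in this screen; 0% = Sendai virus plus DMSO and 100% = medium plus DMSO without virus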); settings: HEK293 RL24 IRF3 luciferase reporter, at 10 µM, stronger effect = higher value
[8] = inhibitors of poly I:C-induced TLR3 signaling, primary screen, cell-based, poly I:C stimulus, luciferase, 10K MLSCN set (AID 602277); settings: HEK293-TLR3 RL24 IRF3 luciferase reporter, at 10 µM, stronger effect = higher value

Chain of Voltage-gated potassium channel subunit beta-2 (Rattus norvegicus) (P62483 whole entry, looked up): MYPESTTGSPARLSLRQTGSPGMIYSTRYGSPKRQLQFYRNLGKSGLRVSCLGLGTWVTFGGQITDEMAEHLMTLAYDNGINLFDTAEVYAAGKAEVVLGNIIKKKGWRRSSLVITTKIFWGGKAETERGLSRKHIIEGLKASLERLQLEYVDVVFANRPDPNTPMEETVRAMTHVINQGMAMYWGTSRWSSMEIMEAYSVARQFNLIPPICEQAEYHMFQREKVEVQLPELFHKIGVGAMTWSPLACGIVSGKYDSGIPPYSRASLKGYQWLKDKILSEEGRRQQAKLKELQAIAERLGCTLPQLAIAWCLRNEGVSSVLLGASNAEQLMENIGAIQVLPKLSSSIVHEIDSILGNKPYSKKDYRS
Chain of Alpha-2C adrenergic receptor (Homo sapiens) (P18825 whole entry, looked up): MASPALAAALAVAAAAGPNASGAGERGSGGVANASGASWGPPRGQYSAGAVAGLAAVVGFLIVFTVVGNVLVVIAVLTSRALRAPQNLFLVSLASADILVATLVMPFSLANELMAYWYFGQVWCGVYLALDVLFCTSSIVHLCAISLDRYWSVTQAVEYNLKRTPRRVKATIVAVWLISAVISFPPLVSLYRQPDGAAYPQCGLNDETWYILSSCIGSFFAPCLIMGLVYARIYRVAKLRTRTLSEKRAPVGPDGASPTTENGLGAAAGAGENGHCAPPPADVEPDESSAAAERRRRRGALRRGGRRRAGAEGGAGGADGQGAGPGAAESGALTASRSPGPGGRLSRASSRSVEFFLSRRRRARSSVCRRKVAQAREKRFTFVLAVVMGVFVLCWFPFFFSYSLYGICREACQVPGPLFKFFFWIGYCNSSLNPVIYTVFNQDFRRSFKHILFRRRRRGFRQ

| Structure (SMILES) | cell count [1] | inhibition [1] | inhibition of aggregation [2] | nuclei count [2] [%] | inhibition [3] | nuclei count [3] [%] | fluorescence slope [4] | NADPH fluorescence slope [5] | slope [6] | inhibition [7] | inhibition [8] |
| --- | --- | --- | --- | --- | --- | --- | --- | --- | --- | --- | --- |
| CCCCN(C)CCCNC(=O)CC1Oc2ccccc2NC1=O (stereo not drawn) | 585 | -2.7% (inactive) | 18.9% (inactive) | 104 | -11.7% (inactive) | 131 | -0.493 (inactive) | 1.6e-05 (inactive) | 0.00638 (inactive) | 13.8% (inactive) | 36.6% (inactive) |
| CCOC(=O)N1CCN(C(=O)CSc2nnc(-c3cc(OC)cc(OC)c3)o2)CC1 | 228 | 8.2% (inactive) | -10.3% (inactive) | 67.5 | -54.1% (inactive) | 99.6 | -0.398 (inactive) | -5.6e-05 (inactive) | 0.00254 (inactive) | 12.2% (inactive) | 29.1% (inactive) |
| COc1cc(Br)cc(CN2CCN(C/C=C/c3ccccc3)CC2)c1O | 273 | 5.8% (inactive) | -5% (inactive) | 98.5 | 3% (inactive) | 108 | -0.606 (inactive) | -8.8e-06 (inactive) | 0.00359 (inactive) | -0.336% (inactive) | -8.7% (inactive) |
| Cc1nc2ccc(C(=O)c3ccccc3)cc2[nH]1 | 411 | 7.2% (inactive) | 18.6% (inactive) | 69.6 | -8.7% (inactive) | 105 | -0.389 (inactive) | 2.4e-05 (inactive) | 0.00371 (inactive) | -30.7% (inactive) | -56.7% (inactive) |
| Brc1ccc2[nH]c3nc(SCCN4CCOCC4)nnc3c2c1 | 683 | -6.3% (inactive) | 9% (inactive) | 84.2 | -31.6% (inactive) | 114 | -0.56 (inactive) | 1.6e-05 (inactive) | 0.00594 (inactive) | -18.9% (inactive) | -40.9% (inactive) |
| Cc1c(NC(=O)C2CCCCN2S(=O)(=O)c2ccc(Cl)cc2)c(=O)n(-c2ccccc2)n1C (stereo not drawn) | 699 | -4.2% (inactive) | -14.5% (inactive) | 112 | 2% (inactive) | 109 | -0.604 (inactive) | 1.8e-05 (inactive) | 0.00694 (inactive) | 9.42% (inactive) | -3.63% (inactive) |
| CCCN1CCN(C(=O)Cn2c(=O)oc3cc(S(=O)(=O)NCc4ccccc4)ccc32)CC1 | 809 | 1.6% (inactive) | -16.6% (inactive) | 117 | -19.9% (inactive) | 114 | -0.51 (inactive) | -2.7e-05 (inactive) | 0.00639 (inactive) | 8.82% (inactive) | 23.8% (inactive) |
| COc1ccc(-c2nc(CSCC(=O)N3CCc4ccccc4C3)c(C)o2)cc1OC | 643 | 6.9% (inactive) | -5.2% (inactive) | 101 | 5.9% (inactive) | 116 | -0.603 (inactive) | -1.8e-06 (inactive) | 0.00589 (inactive) | 8.21% (inactive) | 12.7% (inactive) |
| CCc1c(C(=O)NCCc2ccc(OC)c(OC)c2)[nH]c(C)c1C(C)=O | 274 | 2.4% (inactive) | -21.3% (inactive) | 107 | 5.2% (inactive) | 93.4 | -0.34 (inactive) | -1.2e-05 (inactive) | 0.00669 (inactive) | 17.6% (inactive) | 16.1% (inactive) |
| Cc1ccc2cc(CN(Cc3ccc4c(c3)OCO4)Cc3nnnn3Cc3ccco3)c(=O)[nH]c2c1C | 338 | 0.9% (inactive) | 29.2% (inactive) | 49 | -79.9% (inactive) | 109 | -0.389 (inactive) | 4.5e-05 (inactive) | 0.00797 (inactive) | 39.3% (inactive) | 79.5% (active) |
| CCOc1cc(C(=O)NCc2nnc(SCC(=O)OC)n2C)cc(OCC)c1OCC | 291 | 10% (inactive) | 17% (inactive) | 55.3 | 1.2% (inactive) | 101 | -0.337 (inactive) | -1.2e-05 (inactive) | 0.00327 (inactive) | 10.7% (inactive) | 16% (inactive) |
| COc1cccc(-c2cc(C(=O)N3CCCCCC3)no2)c1 | 519 | -11.6% (inactive) | -8.6% (inactive) | 82.4 | -44.3% (inactive) | 116 | -0.522 (inactive) | -3.5e-05 (inactive) | 0.00692 (inactive) | -24.6% (inactive) | -141% (inactive) |
| O=C(Nc1ccc2c(c1)nc1n2CCN(Cc2ccccc2)C1)c1cccs1 | 420 | -13.3% (inactive) | 6.4% (inactive) | 89.3 | 11.1% (inactive) | 73.9 | -0.461 (inactive) | -0.000271 (inactive) | 0.00505 (inactive) | -17.8% (inactive) | -84.2% (inactive) |
| CCOc1ccccc1NC(=O)CN(C)S(=O)(=O)c1cccc2nsnc12 | 671 | -16.4% (inactive) | -5.6% (inactive) | 96.9 | -141% (inactive) | 119 | -0.329 (inactive) | -4.9e-05 (inactive) | 0.00417 (inactive) | 15.8% (inactive) | 15.6% (inactive) |
| COC(=O)CC1SCCNC1=O (stereo not drawn) | 308 | 0.8% (inactive) | -7.1% (inactive) | 97.9 | 38.9% (inactive) | 98.8 | -0.552 (inactive) | 2e-05 (inactive) | 0.00463 (inactive) | 0.969% (inactive) | -5.15% (inactive) |
| Cc1cccc(NC(=O)CS(=O)(=O)c2cn(C)c3ccccc23)c1 | 628 | 2.4% (inactive) | 4.8% (inactive) | 99.7 | -12.5% (inactive) | 103 | -0.521 (inactive) | 2.1e-06 (inactive) | 0.00711 (inactive) | 7.93% (inactive) | 22.7% (inactive) |
| COc1ccc(C(=O)Nc2cccc(C)c2)cc1S(=O)(=O)N1CCOCC1 | 550 | -25.9% (inactive) | 0.7% (inactive) | 102 | -48.3% (inactive) | 111 | -0.572 (inactive) | -5.7e-05 (inactive) | 0.0063 (inactive) | 6.15% (inactive) | 3.92% (inactive) |
| O=C(c1c(F)cccc1F)N(Cc1ccccn1)C1CCCC1 | 521 | -11.2% (inactive) | 24.2% (inactive) | 110 | 40.9% (inactive) | 87.3 | -0.534 (inactive) | 2e-06 (inactive) | 0.00412 (inactive) | -7.47% (inactive) | -6.01% (inactive) |
| CCOC(=O)C1C2C=CC3(CN(Cc4ccco4)C(=O)C13)O2 (stereo not drawn) | 480 | 5.5% (inactive) | 16.2% (inactive) | 114 | -57.8% (inactive) | 115 | -0.469 (inactive) | -6.4e-05 (inactive) | 0.00537 (inactive) | 13.9% (inactive) | 21.7% (inactive) |
| CCC(C)NC(=O)c1cn(CC)c2ccc(S(=O)(=O)N(C)C)cc2c1=O (stereo not drawn) | 603 | -11.6% (inactive) | -11.6% (inactive) | 111 | -70.7% (inactive) | 125 | -0.376 (inactive) | 1.4e-05 (inactive) | 0.00604 (inactive) | 19.1% (inactive) | 29.7% (inactive) |
| CC(C)C(NC(=O)c1ccccc1NC(=O)c1ccco1)C(=O)O (stereo not drawn) | 368 | 1.7% (inactive) | -3.4% (inactive) | 103 | -32.6% (inactive) | 115 | -0.622 (inactive) | -3.3e-05 (inactive) | 0.00599 (inactive) | 19% (inactive) | 21.5% (inactive) |
| COc1cccc(NC(=O)N(Cc2ccco2)C(C)c2cccs2)c1 (stereo not drawn) | 734 | -12.7% (inactive) | -16.2% (inactive) | 103 | -52.3% (inactive) | 114 | -0.469 (inactive) | 2.7e-05 (inactive) | 0.00569 (inactive) | 11% (inactive) | 15.1% (inactive) |
| COc1ccc(NC(=O)CSc2nnc(Cc3cccn3C)n2-c2ccc(F)cc2)cc1 | 576 | 1.1% (inactive) | -14.5% (inactive) | 23.2 | -72.7% (inactive) | 112 | -0.577 (inactive) | 1.2e-05 (inactive) | 0.00735 (inactive) | 15% (inactive) | 18.7% (inactive) |
| c1ccc(-c2cc(N3CCCCC3)ncn2)cc1 | 327 | 0.7% (inactive) | -3.9% (inactive) | 101 | -109% (inactive) | 112 | -0.485 (inactive) | -4.6e-05 (inactive) | 0.00423 (inactive) | -37.6% (inactive) | -113% (inactive) |
| Cc1occc1C(=O)Nc1nnc(C2CCCCC2)s1 | 356 | 7.6% (inactive) | -8.9% (inactive) | 108 | 14% (inactive) | 106 | -0.526 (inactive) | -1.5e-05 (inactive) | 0.00511 (inactive) | -0.797% (inactive) | -13.3% (inactive) |
| CCOc1ccc(N2C(=O)CC(N3CC(C)OC(C)C3)C2=O)cc1 (stereo not drawn) | 578 | -14.1% (inactive) | -12% (inactive) | 104 | 3.9% (inactive) | 128 | -0.357 (inactive) | 5.9e-06 (inactive) | 0.00636 (inactive) | 9.5% (inactive) | 25.7% (inactive) |
| CCCSc1nc2c(cnn2-c2ccc(Cl)cc2)c(=O)[nH]1 | 213 | -1.3% (inactive) | -9.2% (inactive) | 108 | -40.2% (inactive) | 122 | -0.609 (inactive) | -1.8e-05 (inactive) | 0.011 (inactive) | 16% (inactive) | 14.5% (inactive) |
| COc1ccc(C)cc1NC(=O)CCC(=O)Nc1ccc2nc(N3CCN(C)CC3)cc(C)c2c1 | 623 | 1.5% (inactive) | -9.5% (inactive) | 104 | -62.6% (inactive) | 108 | -0.428 (inactive) | 6e-06 (inactive) | 0.00326 (inactive) | -21.1% (inactive) | -51.1% (inactive) |
